The values that follow come from PubChem BioAssay AID1626 (SRMLSC, 2009).

About 2,000 (0.91%) of roughly 220,000 compounds were called active. Another 2% or so got no clear call; they are omitted. Only a sample is shown. Measured potencies and affinities stand elsewhere. Unmarked numbers belong to inactive results. Cut-off read from the data, not from the text of the source: inconclusive = inhibition above about 80% without an active follow-up result; inactive = below that; test concentration not stated here.

A short description of this test: M. tuberculosis H37Rv growth inhibitors, H37Rv strain (AID 1626).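 Note: bacteria incubated seven days before Alamar blue readout; 0% = bacteria only wells and 100% = bacteria with antibiotic wells.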 The settings on record: hits give high values, concentration not given here.
A word on the inhibition: it is the drop in the measured response relative to a control, in per cent. As to `CCOC(=O)c1cc(CC)sc1N1C(=O)CC(Sc2ncccc2C(=O)O)C1=O` (stereo not drawn), the inhibition was 2.89%.
For the compound `Cc1ccc(S(=O)(=O)N(C)C)cc1NC(=O)C1CCC1`, the inhibition is -2.34%.
With `CCOc1ccc(N(CC(=O)Nc2c(C)cccc2C)S(=O)(=O)c2c(C)[nH]c(=O)[nH]c2=O)cc1` the figure was 7.56%; with `CCn1c(N2CCN(C(=O)/C=C/c3ccccc3)CC2)nc2ccccc21`, 0.45%; with `CC(C)Cn1c(N2CCN(C(=O)c3cccs3)CC2)nc2ccccc21`, -13.3%.
With `CCOc1ccc(CC(=NCCc2ccccc2)C2=C(O)CC(C)(C)CC2=O)cc1OCC` the figure was 6.31%; with `CCn1c(SCC(=O)Nc2ccc3c(c2)OCCO3)nnc1-c1c[nH]c2ccccc12`, -6.16%.
Under `O=C(Nc1nn[nH]n1)c1cccc(Oc2ccccc2)c1` stands -4.2%; under `O=C(Nc1nnc(-c2cccs2)o1)c1ccco1`, 71.2%; under `O=C(Nc1cccc(C(F)(F)F)c1)c1cc(-c2cccs2)on1`, -6.91%.
Turning to `COc1cccc(C(=O)Nc2nnc(-c3cccs3)s2)c1`, the inhibition was 8.53%.
With `CCCCNc1ccc(S(N)(=O)=O)cc1[N+](=O)[O-]` the figure was -3.02%.
`COC(=O)C1C(O)=C(C=Nc2cccc3ccccc23)C(=O)CC1(C)C` (stereo not drawn): the inhibition was 55%.
With `COC(=O)C1C(O)=C(C=Nc2ccccc2)C(=O)CC1(C)C` (stereo not drawn) the figure was 18%; with `CC1CCN(C(=O)c2ccc(N3CC4CC(C3)c3cccc(=O)n3C4)c([N+](=O)[O-])c2)CC1` (stereo not drawn), -2.48%; with `Nc1cc(=O)[nH]c(SCC(=O)Nc2ccccc2Sc2ccccc2)n1`, 0.31%.
With `Nn1c(SCc2ccc(F)cc2)nnc1-c1cccnc1` the figure was 0.75%.
With `Cc1cc(C)c2nc(/N=C(\N)NC(=O)c3ccccc3)nc(C)c2c1`, the inhibition is 5.97%.
With `Cc1ccc2nc(N=C(N)N)nc(C)c2c1` the figure was 8.48%; with `CCCC(=O)N/C(N)=N/c1nc(C)c2cc(C)ccc2n1`, 31.5%; with `Cc1nc(/N=C(\N)Nc2ccccc2)nc2ccccc12`, -4.15%.
Under `O=C(NCCNC(=O)c1ccc([N+](=O)[O-])cc1)c1ccncc1` stands -5.65%.
With `O=S(=O)(Nc1cccc2cn[nH]c12)c1ccc(F)cc1` the figure was -1.2%; with `CC(=O)NCCOc1ccc2oc3ccccc3c2c1`, 14.2%.
`C/C(=N\OCC(=O)NC12CC3CC(CC(C3)C1)C2)c1cc2ccccc2o1`: the inhibition was 24.4%.
Under `O=C(c1ccccc1)N1CCCC(C(=O)N2CCN(c3ccccc3)CC2)C1` (stereo not drawn) stands -13.7%; under `OC(COCC(F)(F)C(F)(F)C(F)(F)C(F)F)Cn1c2ccccc2c2ccccc21` (stereo not drawn), 47.2%.
Under `CC(=O)N(C)c1ccc(OCC(O)Cn2c3ccc(Cl)cc3c3cc(Cl)ccc32)cc1` (stereo not drawn) stands -0.39%; under `CCn1c(SCC(=O)Nc2nc(C)cs2)nnc1-c1cccnc1`, 10.4%.
With `O=C(NCc1cccnc1)/C(=C/c1ccc(-c2cccc(Cl)c2)o1)S(=O)(=O)c1ccccc1` the figure was 56.8%; with `O=C(NCc1cccnc1)c1ccc(-c2ccc(Cl)cc2)o1`, -1.29%.
With `CCS(=O)(=O)c1nc2ccccc2n1Cc1ccccc1Cl`, the inhibition is 0.3%.
With `Cc1ccccc1Cn1c(C(C)O)nc2ccccc21` (stereo not drawn) the figure was 1.24%.
Under `CC(=O)Nc1nc2ccccc2n1CCN(C)C` stands -1.12%; under `CC(=O)NCCCc1nc2ccccc2n1Cc1ccccc1C`, -3.1%.
With `CC(=O)NCc1nc2ccccc2n1Cc1ccccc1C` the figure was -1.94%; with `CC(=O)NCCc1nc2ccccc2n1Cc1ccccc1`, 2.23%.
For the compound `CCC(=O)Nc1nonc1-c1nc2ccccc2n1Cc1cccc2ccccc12`, the inhibition was 20.3%.
Under `CCn1c(NCc2ccccc2Cl)nc2ccccc21` stands 1.72%; under `Cc1cc(C)c(C(=O)Nc2ccc(Br)c(C(F)(F)F)c2)c(C)c1`, 50.8%; under `C=CCN(C(=O)CNC(=O)c1ccco1)C(C(=O)NC1CCCCC1)c1ccccc1` (stereo not drawn), -3.02%.
With `COc1ccc2nc3sc(C(=O)NCCN4CCc5ccccc5C4)cc3cc2c1` the figure was 11.3%.
With `Cn1c(CCNC(=O)OC(C)(C)C)n[nH]c1=S` the figure was -7.46%; with `CC12CCC(C(=O)Nc3ccccc3N3CCOCC3)(CC1=O)C2(C)C` (stereo not drawn), -3.66%.
`COc1cccc(N=Cc2c[nH][nH]c2=O)c1`: the inhibition is -5.96%.
Under `O=c1[nH][nH]cc1C=Nc1ccc(Cl)cc1` stands 4.25%.
With `C/[N+]([O-])=C/c1c(OCc2ccc(Cl)cc2Cl)ccc2ccccc12` the figure was 10.9%; with `Cc1c(C(=O)Nc2ccc(F)cc2)c2ccccn2c1CCc1ccncc1`, 1.73%; with `Cc1ccc(C)c(Cn2c(=O)n(CCC(=O)NCc3ccco3)c(=O)c3sccc32)c1`, -2.02%.
In the case of `O=C1CC(c2ccco2)CC2=C1C(c1ccccc1)n1nc(C(F)(F)F)nc1N2` (stereo not drawn), the inhibition is 2.19%.
Under `CCOC(=O)c1sc(NC(=O)COC(=O)CNC(=O)C2CCCCC2)c(C(=O)OCC)c1C` stands -1.65%.
Under `O=C(COc1nc2ccccc2nc1N1CCOCC1)NC1CCCCC1` stands 5.49%; under `CC(=O)Nc1ccc(S(=O)(=O)N2CCN(c3nnnn3-c3ccccc3)CC2)cc1`, -0.88%.
Under `O=S(=O)(CS(=O)(=O)c1ccc(Cl)cc1)c1ccc(Cl)cc1` stands 6.17%; under `c1ccc(-c2nc(C3CCCCC3)no2)cc1`, 3.47%; under `c1ccc(-c2cc(-c3nc(-c4ccccn4)no3)c3ccccc3n2)cc1`, 9.71%.
`O=C(CN1CCCCC1)c1ccc(OC(F)F)cc1`: the inhibition was -5.74%.
Under `c1ccc(N2CCOCC2)c(Nc2nc3ccccc3n3cnnc23)c1` stands 8.42%.
Turning to `c1ccc(N2CCCCC2)c(Nc2nc3ccccc3n3cnnc23)c1`, the inhibition is 14.3%.
Under `Nc1cc(OC(=O)c2cccs2)nn1S(=O)(=O)c1ccc(F)cc1` stands 5.67%; under `Cc1ccc(NC(=O)Cn2c(O)c(N=NC(=O)c3cc([N+](=O)[O-])ccc3O)c3ccccc32)cc1`, 45.8%; under `Cc1cc(N2CCN(c3ccccc3)CC2)nc(-c2ccccc2)n1`, -10.3%.
With `Cc1cc(Cl)nc(-n2nc(C)cc2C)n1` the figure was -0.69%.
Under `Cc1cc(C)n(-c2nc3ccccc3nc2N2CCC(C)CC2)n1` stands 2.59%.
Regarding `Cc1cc(N2CCN(c3ccccc3)CC2)nc(N)n1`, the inhibition is -2.3%.
With `O=c1cn[nH]c2ccccc12` the figure was -1.28%; with `CCOc1cc(/C=N\NC(=O)C2C(=O)NCC2c2ccccc2)ccc1OC` (stereo not drawn), -8.61%; with `Cc1c(Br)ccc(NC(=O)CCN2C(=O)C3C4CCC(C4)C3C2=O)c1C` (stereo not drawn), -22.5%.
As to `CCOC(=O)c1c(N2C(=O)C3CC(C)=C(C)CC3C2=O)sc(C)c1C` (stereo not drawn), the inhibition was -1.38%.
Under `COc1ccc(NC(=O)CNc2cccc(C#N)c2)cc1Cl` stands -9.7%.
Regarding `COc1ccc(NC(=O)CNc2ccc(C#N)cc2)cc1`, the inhibition was -4.76%.
Turning to `COc1ccccc1NC(=O)CNc1ccc(F)c(Cl)c1`, the inhibition is -4.82%.
Under `N#Cc1ccccc1NC(=O)CNc1ccc(Cl)c(C(F)(F)F)c1` stands 1.74%; under `Cc1noc(C)c1/C=N/Nc1ccccn1`, -11.2%; under `COC(=O)c1ccccc1NC(=O)c1sc(N)nc1C`, -3.82%.
As to `CCC/C=C1/CCCOC(C(=O)NCc2ccccc2)(C(F)(F)F)C1` (stereo not drawn), the inhibition was -24.5%.
Regarding `O=C(Nc1ccc(-c2csc(Nc3ccccc3)n2)cc1)c1cccc(C(F)(F)F)c1`, the inhibition was 14.9%.
With `O=C(Nc1ccc(-c2csc(Nc3ccccc3)n2)cc1)c1cc([N+](=O)[O-])cc(C(F)(F)F)c1`, the inhibition was 50.3%.
With `O=C(Nc1cccc(-c2csc(Nc3cccc(C(F)(F)F)c3)n2)c1)c1cc([N+](=O)[O-])cc(C(F)(F)F)c1`, the inhibition was -8.7%.
With `O=C(Nc1ccc(-c2csc(Nc3cccc(C(F)(F)F)c3)n2)cc1)c1ccccc1` the figure was 0.91%; with `CCOc1ccccc1N(CC(=O)NCc1ccccc1)C(=O)CCC(=O)Nc1cc(C)ccn1`, -1.77%.
As for `Cc1cc(NCCCN2CCOCC2)n2c(nc3ccccc32)c1C#N`, the inhibition is -4.69%.
As to `CC1=C(C(=O)OC(C)C)C(c2cccs2)n2ncnc2N1` (stereo not drawn), the inhibition is 7.3%.
In the case of `CC(=O)Nc1ccc(C(=O)/C=C/c2ccco2)cc1`, the inhibition is -0.44%.
With `O=C(/C=C\c1ccco1)c1ccc(NC(=O)c2ccco2)cc1` the figure was -2.87%.
With `COCCCNC(=S)N(Cc1ccccc1)Cc1nc2ccccc2c(=O)[nH]1` the figure was -7.77%; with `NC(=O)C(=CNc1nc(-c2ccc(Cl)c(Cl)c2)cs1)C(N)=O`, -3.81%.
Regarding `OC1=C(O)c2nc3cc(C(F)(F)F)ccc3nc21`, the inhibition was -3.35%.
With `COc1ccc(NCc2ccc([N+](=O)[O-])s2)c(OC)c1`, the inhibition is 79.8%.
With `COc1cccc(NCc2ccc([N+](=O)[O-])s2)c1` the figure was 15.2%; with `CCOC(=O)c1cc(NC(=O)C2CCCO2)cc(C(=O)OCC)c1` (stereo not drawn), 3.41%.
Under `COC(=O)c1ccc(NC(=O)C2CCCO2)cc1` (stereo not drawn) stands -10.3%; under `COC(=O)c1ccc(NC(=O)C2C3C=CC(O3)C2C(=O)O)cc1` (stereo not drawn), -12.1%.
With `CCCCNC(=O)c1ccc(NC(=O)C2CCCO2)cc1` (stereo not drawn), the inhibition is 0.89%.
With `CCCCNS(=O)(=O)c1ccc(NC(=O)C2CCCO2)cc1` (stereo not drawn) the figure was 6.1%.
Under `NC(=O)c1ccc(NC(=O)C2CCCO2)cc1` (stereo not drawn) stands -8.76%.
With `CC(C)COC(=O)c1ccc(NC(=O)C2C3C=CC(C3)C2C(=O)O)cc1` (stereo not drawn), the inhibition was 58.1%.
Take `COC(=O)c1ccc(NC(=O)c2ccc(NC(=O)C3CCCO3)cc2)cc1` (stereo not drawn): the inhibition is 10.1%.
